AmpC detergent = qHTS Inhibitors of AmpC Beta-Lactamase (assay with detergent). AID 485294, 2010. Potency, µM (series often up to 114 µM), usual class: inhibitors. P00811. 370,000 tested, 0.041% active. AmpC hydrolysis of nitrocefin, absorbance 480 nm, 0.01% Triton; also: nearly all actives have a fitted effect of over 25% in size
Target sequence (P00811 whole entry, looked up): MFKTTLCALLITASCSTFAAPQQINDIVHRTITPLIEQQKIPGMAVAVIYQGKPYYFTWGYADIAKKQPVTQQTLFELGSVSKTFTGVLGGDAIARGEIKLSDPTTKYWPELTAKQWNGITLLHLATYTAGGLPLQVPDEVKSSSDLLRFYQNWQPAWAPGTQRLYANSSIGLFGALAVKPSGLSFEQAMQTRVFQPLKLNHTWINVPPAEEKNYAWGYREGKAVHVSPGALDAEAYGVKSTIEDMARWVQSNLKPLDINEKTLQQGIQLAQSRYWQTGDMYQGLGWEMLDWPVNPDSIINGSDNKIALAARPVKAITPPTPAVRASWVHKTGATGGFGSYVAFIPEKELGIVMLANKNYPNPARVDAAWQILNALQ
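AmpC (5.3 nM in the dispensed reagent) in 20 mM phosphate pH 7.0 with 0.01% (detergent screen) or 0.0001% Triton X-100 was preincubated with compounds for 15 min at room temperature. Nitrocefin was then added from an 800 uM solution, and hydrolysis was followed at 480 nm.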
AMA1 RON2 block = qHTS for Inhibitors of AMA1-RON; Towards Development of Antimalarial Drug Lead: Primary Screen; Plasmodium falciparum AMA1 (3D7) - RON2 peptide interaction; AlphaScreen AMA1-biotinylated RON2 peptide binding; Potency, µM (highest dose often 58.2 µM), most hits filed as inhibitors; 360,000 tested, 0.2% active; AID 720542, 2013; also: nearly all actives have a fitted effect of over 45% in size
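AMA1 (3D7) with his tag at 25 nM final met compounds first, then biotinylated RON2 peptide at 25 nM; detection used donor plus acceptor beads, 10 µg/mL apiece, read by AlphaScreen after 30 min at room temperature.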
AmpC no deterg = qHTS Inhibitors of AmpC Beta-Lactamase (assay without detergent). P00811. AmpC nitrocefin hydrolysis, absorbance 480 nm, 0.0001% Triton. Potency, µM (doses to about 57.1 µM), hits mostly inhibitors. 330,000 tested, 0.52% active; also: nearly all actives have a fitted effect of over 20% in size
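AmpC (5.3 nM in the dispensed reagent) in 20 mM phosphate pH 7.0 with 0.01% (detergent screen) or 0.0001% Triton X-100 was preincubated with compounds for 15 min at room temperature. Nitrocefin was then added from an 800 uM solution, and hydrolysis was followed at 480 nm.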
RE007 growth inh = qHTS Assay for Inhibitors of the HIV-1 protein Vpr. S. pombe RE007 Vpr strain, BacTiter-Glo ATP luminescence, 24 h. 360,000 tested, 0.21% active. Potency, µM (highest dose often 92.2 µM), usual class: inhibitors. AID 651644, 2012; active = well fitted falling curve with a large enough effect; inconclusive = small, poorly fitted or top-dose-only effect; inactive = no such curve, though single readings can be large or run the other way; also: nearly all actives have a fitted effect of over 50% in size
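Fission yeast RE007 carrying one integrated HIV-1 vpr copy, seeded at OD 0.01 in PMG+AL medium with 23 nL pinned compound. Grown 24 h at 30 degrees; viability read by BacTiter-Glo luminescence after 5 min.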
Sm TGR block = qHTS Assay for the Inhibitors of Schistosoma Mansoni Peroxiredoxins; purified TGR, DTNB reduction, TNB absorbance 405 nm; 360,000 tested, 3% active; AID 485364, 2010; Potency, µM (highest dose often 114 µM), actives largely listed as inhibitors; also: nearly all actives have a fitted effect of over 60% in size
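Kinetic colorimetric format: TGR-catalysed, NADPH-driven DTNB reduction monitored via TNB absorbance. Enzyme dispensed at 20 nM; compound exposure 15 min at room temperature before reaction start.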
Of the large screens only hits and unclear results are named; the others gave an inactive call. An excerpt weighted towards active compounds, which were near 3.2% of everything screened. Unless noted, calls follow the shape of the dose curve; as a rule, active = well fitted curve in the direction sought with a large enough effect; inconclusive = small, poorly fitted or top-dose-only effect, or another doubt; inactive = no such curve, though single readings can be large; an effect the other way counts as inactive or inconclusive.

Cc1cc(Br)ccc1NC(=O)CN1C(=O)C2CC=CCC2C1=O (centres undefined)	Sm TGR block 12.6µM
Cc1nc(CS(=O)(=O)c2ccccc2)cc(Sc2ccc(Cl)cc2)n1	AmpC no deterg 4µM
CC(C)Cn1c(/C=C/c2ccco2)nc2ccccc21	Sm TGR block 7.9µM
CC(C(=O)NCc1ccccc1Cl)n1ccc2cc(S(=O)(=O)N3CCCCC3)ccc21 (centres undefined)	none (no result: AMA1 RON2 block, AmpC no deterg, RE007 growth inh)
COCCn1nnnc1C(c1ccccc1OC)N1CCN(c2ccccc2)CC1 (centres undefined)	AmpC detergent inconclusive
O=C1NC(=O)C(=Cc2ccc(-c3ccccc3[N+](=O)[O-])o2)C(=O)N1	AMA1 RON2 block inconclusive
Cc1cc(C)cc(N=Cc2ccc([N+](=O)[O-])s2)c1	RE007 growth inh 39.8µM, Sm TGR block inconclusive
O=C(CCn1c(=O)c2ccccc2n(Cc2cccc(Cl)c2)c1=O)NCCc1ccccc1	none (no result: AMA1 RON2 block, AmpC no deterg, RE007 growth inh)
Cc1cc(C)cc(NC(=O)Nc2ccc(N3CCCCC3)cc2)c1	AmpC no deterg 16µM
O=c1ccc(=O)n(-c2ccccc2)[nH]1	Sm TGR block 5µM
NC(=O)C1CN(S(=O)(=O)c2ccc(Cl)cc2F)c2ccccc2O1 (centres undefined)	Sm TGR block 40µM
CCC(Sc1nc(-c2ccc(F)cc2)nc2c1Cc1c(CO)cnc(C)c1O2)C(=O)Nc1ccc(F)cc1 (centres undefined)	none (no result: AMA1 RON2 block, AmpC no deterg, RE007 growth inh)
CN(C)c1ccc(CNC(=O)C2CCN(C(=O)c3ccc(-n4ccc5ccccc54)s3)CC2)cc1	none (no result: AMA1 RON2 block, AmpC no deterg, RE007 growth inh)
NC(=O)c1ccc(N=Cc2ccc([N+](=O)[O-])s2)cc1	RE007 growth inh 39.8µM, Sm TGR block 14.1µM
Cc1cc(C)c2c(NC(=O)c3ccccc3)c(C(=O)Nc3ccc(F)cc3)sc2n1	none (no result: AMA1 RON2 block, AmpC no deterg, RE007 growth inh)
CC(=O)c1ccc(Nc2nc3ccccc3nc2-n2nc(C)cc2C)cc1	none (no result: AMA1 RON2 block, AmpC no deterg, RE007 growth inh)
CCc1ccc(NC(=O)C(=O)NCCc2csc(-c3ccc(C(F)(F)F)cc3)n2)cc1	none (no result: AMA1 RON2 block, AmpC no deterg, RE007 growth inh)
COc1cc2c(cc1OC)CN(Cc1cc(OC)c(O)c(OC)c1)CC2	Sm TGR block 8.9µM
O=C(/C=C/c1ccco1)Nc1nnc(-c2ccco2)s1	none
Cc1ccc(CNC(=O)CCS(=O)(=O)c2cccc3nonc23)cc1	Sm TGR block 25µM
COc1ccc(OC)c(C2C(C(=O)Nc3ccc(F)cc3)=C(C)Nc3nc(CCCO)nn32)c1 (centres undefined)	AmpC no deterg 8.9µM
C/C(=C\c1ccccc1)C(=O)n1nnc2ccccc21	Sm TGR block 20µM
CCOC(=O)N1CCC(NC(=O)C2CCCN(C(=O)c3cc4sccc4n3C)C2)CC1 (centres undefined)	AmpC no deterg 0.56µM
Cc1ccc(OCC(=O)c2cc(C)c(C)cc2C)c([N+](=O)[O-])n1	AmpC detergent inconclusive, Sm TGR block 16µM
COC(=O)c1ccccc1NC(=O)c1nc(-c2ccc(C)cc2)n2c1CCCCC2	none (no result: AMA1 RON2 block, AmpC no deterg, RE007 growth inh)
CCCCCCCCOC(=O)c1ccc(N)cc1	AmpC detergent inconclusive, RE007 growth inh 28.2µM
C=CCn1c(SCC(=O)Nc2c(C)n(C)n(-c3ccccc3)c2=O)nc2scc(-c3ccccc3)c2c1=O	AmpC detergent inconclusive
CCSc1ccccc1C(=O)n1nnc2ccccc21	AmpC detergent inconclusive, Sm TGR block 20µM (no result: AmpC no deterg)
Cc1nc2scc(C)n2c(=O)c1S(=O)(=O)Nc1cccc(C(F)(F)F)c1	none (no result: AMA1 RON2 block, AmpC no deterg, RE007 growth inh)
O=C(c1ccco1)N1CCN(Cc2cc(=O)oc3cc(O)ccc23)CC1	Sm TGR block 44.7µM

Screens from PubChem.
